A selection: hits, their analogues and other compounds. The true share with any hit is near 15%.
DT40 TDP1 CPT = growth inhibition of DT40 Tdp1-/-;hTDP1 cells with camptothecin (screen for TDP1 inhibitors) | chicken DT40 Tdp1-/-;hTDP1 cells + 20 nM CPT, ATP luminescence, 48 h | Potency, µM (titrated, usually from 46.2 µM), hits mostly inhibitors | hit rate 12% among 420,000; further: nearly all actives have a fitted effect of over 55% in size
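Cell growth measured by CellTiter-Glo luminescence after a minimum 48 h, 37 C compound exposure with 20 nM CPT in Tdp1-knockout DT40 cells stably expressing hTDP1, seeded 400/well; qHTS titration format.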
ELG1 DNA repair = inhibitors of ELG1-dependent DNA repair in HEK293T cells; HEK293T ELG1-luciferase reporter, luminescence, 16 h; DNA damage induced by 5-fluorouridine; Potency, µM (highest dose often 46.1 µM), actives largely listed as inhibitors; hit rate 2.3% among 330,000; further: nearly all actives have a fitted effect of over 55% in size
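Step one: seed 2,000 cells per well. Step two: pin-transfer compound or DMSO alongside 5-fluorouridine. Step three: incubate 16 hr, 37 °C, 5% CO2. Step four: add ONE-Glo, wait 30 min, read luminescence.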
TDP1 cell noCPT = qHTS for Inhibitors of human tyrosyl-DNA phosphodiesterase 1 (TDP1): qHTS in cells in absence of CPT; AID 686978, 2013; Potency, µM (series often up to 46.2 µM), actives largely listed as inhibitors; DT40 Tdp1-/- hTDP1 cells, no CPT, ATP luminescence, 48 h; hit rate 15% among 420,000; further: nearly all actives have a fitted effect of over 55% in size
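Stably hTDP1-transfected Tdp1-null chicken DT40 cells were treated with library compounds minus camptothecin and grown for at least 48 hr at 37 °C, after which cellular ATP was quantified by luminescence.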
12-LOX inh = inhibitors of human 12S-lipoxygenase ALOX12; P18054; purified 12hLO, xylenol orange hydroperoxide absorbance; Potency, µM (top dose mostly 108 µM), actives largely listed as inhibitors; hit rate 1.1% among 580,000
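Purified human 12hLO at 150 nM in 25 mM Hepes, 0.01% Triton X-100, pH 7.0, preincubated 15 min at room temperature with compound. Reaction started with 40 uM arachidonic acid, 30 min at room temperature. Hydroperoxide measured by Fe-xylenol orange, 573/405 nm absorbance ratio.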
RORgamma inh = ROR gamma (mouse) transcription inhibition. P51450. Drosophila S2 Gal4-RORgamma UAS-luciferase reporter, 20 h. Potency, µM (doses to about 53.6 µM), usual class: inhibitors. hit rate 5.4% among 310,000. AID 2551; further: nearly all actives have a fitted effect of over 60% in size
Target sequence (P51450 whole entry, looked up, the tested form may be a part): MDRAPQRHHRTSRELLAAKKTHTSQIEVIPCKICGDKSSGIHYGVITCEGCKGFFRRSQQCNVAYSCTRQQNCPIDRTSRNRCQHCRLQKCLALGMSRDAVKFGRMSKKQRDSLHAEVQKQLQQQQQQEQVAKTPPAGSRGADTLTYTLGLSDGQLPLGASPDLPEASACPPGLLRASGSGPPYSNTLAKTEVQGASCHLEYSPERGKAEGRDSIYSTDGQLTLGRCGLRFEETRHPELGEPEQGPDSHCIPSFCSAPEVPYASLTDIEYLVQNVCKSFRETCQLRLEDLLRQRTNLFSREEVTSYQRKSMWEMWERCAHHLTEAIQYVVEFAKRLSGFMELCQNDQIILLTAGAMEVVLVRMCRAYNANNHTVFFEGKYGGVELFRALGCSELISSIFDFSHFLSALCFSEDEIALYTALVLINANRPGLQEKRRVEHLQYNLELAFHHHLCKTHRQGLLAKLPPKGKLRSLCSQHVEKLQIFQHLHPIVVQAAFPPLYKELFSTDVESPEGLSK
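Using a luciferase readout, inhibitors were identified by reduced reporter activity in Drosophila cells coexpressing a copper-inducible Gal4–ROR gamma fusion and UAS-driven Photinus luciferase, incubated 20 hr after 700 uM copper sulfate.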
VP16 counter = counter-screen for ROR gamma inhibitors: Gal4-VP16 reporter; Drosophila S2 Gal4-VP16 UAS-luciferase, luminescence, 20 h; Potency, µM (series often up to 53.6 µM), actives largely listed as inhibitors; AID 2546; hit rate 3.5% among 310,000;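 further: Gal4-VP16 expression switched on by copper sulfate through the metallothionein promoter; nearly all actives have a fitted effect of over 50% in size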
Numbers stand for hits; n = inactive; u = inconclusive; x = no result shown; [ ] = another dose, or the depositor's remark. The call rests on the fitted dose curve; in most records, active means well fitted curve in the direction sought with a large enough effect; inconclusive means small, poorly fitted or top-dose-only effect, or another doubt; inactive means no such curve, though single readings can be large; an effect the other way counts as inactive or inconclusive.

SMILES | DT40 TDP1 CPT | ELG1 DNA repair | TDP1 cell noCPT | 12-LOX inh | RORgamma inh | VP16 counter
COc1ccc(NC(=O)CSCc2cc(=O)c3cccc(F)c3[nH]2)cc1 | x | x | x | n | x | x
COc1ccc(C(=O)NC(=S)Nc2ccc3oc(=O)ccc3c2)cc1 | u | n | n | n | n | n
O=C(OCC(=O)N1CCc2ccccc21)c1ccccc1 | n | u | n | n | n[10 µM] | n
O=C(CSc1nc(-c2ccco2)cc(C(F)(F)F)n1)Nc1cccnc1 | u | u | 21µM | n | n | n
CC(C)(CO)NC(=O)c1cc(-c2cccc3ccccc23)nc2ccccc12 | x | x | x | n | x | x
Cc1c(-c2ccc(F)cc2)[nH]c2ccc(CNC(=O)CN3CCOC3=O)cc12 | x | x | x | n | x | x
CCCCCc1ccc(S(=O)(=O)NCCc2ccncc2)cc1 | 21µM | u | 16µM | n | n | n
COc1cccc(-n2nnnc2SCC(=O)N2CCCc3ccccc32)c1 | n | n | u | n | 20µM | u
CC(C)Cc1nnc(NC(=O)C2(c3cccc(F)c3)CCC2)s1 | x | x | x | n | x | x
COc1cccc(NC(=S)N/N=C2\CC(C)(C)Oc3ccc(O)cc32)c1 | u | u | u | 32µM | 7.1µM | 4.5µM
Cc1ccc(C(=O)/C=C/c2cccc3ccccc23)o1 | x | x | x | 16µM | x | x
O=C(CN1C(=O)NC2(CCCC2)C1=O)OCc1ccc(Cl)c(Cl)c1 | 16µM | u | 21µM | n | x | x
CN1CCC(OC2CCN(C(=O)C3CC3)CC2)CC1 | x | x | x | n | x | x
Cc1cc(N2CCC(C)CC2)nc2ccc(NC(=O)/C=C/c3cccc(Cl)c3)cc12 | 6.5µM | x | 4.1µM | u | x | x
COc1ccc(N(CC(=O)Nc2ccccc2F)S(=O)(=O)c2ccc(C)c([N+](=O)[O-])c2)cc1 | u | n | 23µM | n | n | n
Cn1c(NCc2cccnc2)nc2cc(-c3ccc(C(=O)N4CCOCC4)cc3)sc2c1=O | u | x | u | n | x | x
COc1ccc(CCn2c(S)nc3ccccc3c2=O)cc1 | n | n | n | x | 3.2µM | u
CCCCCCCCNc1ncnc2ccccc12 | 0.291µM | u | 0.259µM | x | 2.24µM | 0.355µM
COc1ccccc1NC(=O)COC(=O)c1ccc2c(c1)OCCO2 | n | u | u | n | x | x
CNCc1cc2ccc(C)cc2[nH]c1=O | 16.4µM | n | u | n | n | n
COc1ccc(CCNC(=O)c2cnn(-c3cccc(C)c3)c2C2CCN(C(=O)OC(C)(C)C)CC2)cc1OC | u | x | 15µM | n | x | x
Cc1cc(NS(=O)(=O)c2ccc(NC(=O)c3oc4ccc(F)cc4c3C)cc2)nc(C)n1 | x | x | x | n | x | x
Cc1nc(-n2nc(C)c(Cl)c2C)sc1C(=O)N1CCC(C)CC1 | x | x | x | n | x | x
Nc1nc(Cl)nc2c1ncn2C1OCC(O)C(O)C1O (configuration not stated) | n | x | n | n | x | x
Cc1ccccc1NC(=O)Cc1nc(COC(=O)c2ccc(S(C)(=O)=O)c([N+](=O)[O-])c2)cs1 | 2.91µM | u | 3.66µM | x | x | x
SMILES | DT40 TDP1 CPT | ELG1 DNA repair | TDP1 cell noCPT | 12-LOX inh | RORgamma inh | VP16 counter
CC(=O)Oc1ccc(Oc2ccc(-c3noc(C)n3)cc2)cc1 | 21µM | u | 12µM | n | n | n
COC(=O)c1cc(S(=O)(=O)N2CCC(c3ccccc3)C2)c[nH]1 (configuration not stated) | 23µM | u | u | n | n | n
COc1ccc(NC(=S)Nc2ccccc2)c(OC)c1 | u | n | n | n | 13µM | u
CC/C(=N\NC(=O)c1ccc(-c2ccccc2)cc1)C12CC3CC(CC(C3)C1)C2 | n | n | 13µM | n | 22.4µM | u
COCCN=c1scc(-c2cc(OC)c(OC)c(OC)c2)n1/N=C/c1c(C)[nH]c2ccccc12 | u | 7.31µM | 18.4µM | n | n | n
CCN(CC)c1ccc(/C=C2\C(=O)N(c3nnc(C)c(=O)[nH]3)N=C2C)cc1 | 13µM | u | 18µM | n | u | u
CC(C)(C)NC(=O)C(c1ccc(C#N)cc1)n1c(=O)c(-c2ccccc2)nc2ccccc21 (configuration not stated) | u | x | u | n | x | x
Cc1ccc(C(=O)NCC(c2cccs2)S(=O)(=O)c2ccccc2)cc1C (configuration not stated) | 15µM | x | 4.1µM | n | x | x
O=C(Cc1ccc2c(c1)OCO2)N1CCCn2nc(C(O)CO)cc2C1 (configuration not stated) | x | x | x | n | x | x
Cc1noc(C)c1CC(=O)NC(c1ccccc1F)c1nccn1C (configuration not stated) | x | x | x | n | x | x
CC(=O)Oc1ccc2oc(=O)c(-c3ccccc3)c(C)c2c1 | x | x | x | n | x | x
Cc1cc(C)c(S(=O)(=O)N2CCCCC2CCNC(=O)C(=O)NCC2CCCO2)c(C)c1 (configuration not stated) | u | n | u | n | x | x
N#CC1=C(N)OC2=C(C(=O)CC(c3ccccc3)C2)C1c1ccc(Br)cc1 (configuration not stated) | x | x | x | 11.2µM | x | x
O=C(/C=C/c1ccc(F)cc1)NC(=S)N1CCN(Cc2ccccc2)CC1 | u | n | u | n | 2.5µM | 7.1µM
CCc1nnc(NC(=O)Cc2coc3cc(C)c(C(C)C)cc23)s1 | x | x | x | n | x | x
CCCCN1C(=O)c2ccccc2C(C(=O)NCc2cccnc2)C12CCCCC2 (configuration not stated) | x | x | x | n | x | x
CC(=O)c1cc(C(=O)N2CCC3(CC2)Nc2ccccc2NC3=O)[nH]n1 | x | x | x | n | x | x
COCCNC(=O)C[C@@H]1c2nc(NC(=O)CC(C)(C)C)sc2C[C@@H]2[C@](C)(CO)[C@H](O)CC[C@]21C | x | x | x | n | x | x

High-throughput results as filed in PubChem BioAssay.
